Activity calls are given as the source filed them.
Experiments:
[1] = system: Human papillomavirus type 1a protein E7 (residues 44-93); assay: small molecules binding HPV E7 44-93 – biochemical, small-molecule microarray, residues 44-93, 635 nm fluorescence, primary screen (AID 1108); conditions: fluorescence 635 nm, higher = more signal;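 note: E7 fragment applied at 1 µg/mL in TBST for 1 h at 4 C; score combines spot fluorescence with its signal to noise ratio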
[2] = hepatitis C replication reporter changes, two-sided – Huh7 cells, luciferase reporter, HCV replication inhibitor project, primary screen (AID 1109); conditions: Huh7 HCV replicon luciferase reporter, 48 h; higher = more signal;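 note: huh7 hepatoma cells harbouring a luciferase neomycin HCV replicon reporter; luciferase luminescence as measure of HCV replicon replication; test concentration not given here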
[3] = biological target: Left-right determination factor 2 (Homo sapiens) (UniProt O00292); assay: small molecules binding LEFTY2 protein – biochemical, small-molecule microarray, 635 nm fluorescence scan, primary screen (AID 1110); conditions: higher = more signal
Sequence of Left-right determination factor 2 (Homo sapiens) (O00292 whole entry, looked up): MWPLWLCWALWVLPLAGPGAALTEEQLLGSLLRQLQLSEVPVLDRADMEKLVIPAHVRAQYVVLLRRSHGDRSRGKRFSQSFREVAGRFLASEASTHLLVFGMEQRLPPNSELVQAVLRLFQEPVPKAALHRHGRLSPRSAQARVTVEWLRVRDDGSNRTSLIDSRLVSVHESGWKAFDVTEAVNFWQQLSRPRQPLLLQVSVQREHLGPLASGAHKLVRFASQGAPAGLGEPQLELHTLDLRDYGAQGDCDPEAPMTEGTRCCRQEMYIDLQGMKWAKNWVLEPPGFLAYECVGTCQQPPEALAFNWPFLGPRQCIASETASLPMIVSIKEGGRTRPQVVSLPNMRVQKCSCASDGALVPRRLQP

[4] = biological target: Calmodulin-1 (Homo sapiens) (UniProt P0DP23); assay: small molecules binding calmodulin-1 with EGTA – biochemical, small-molecule microarray, Cy5-labelled CALM1, profiling panel (AID 1111); conditions: Cy5-CALM1 binding fluorescence, higher = more signal;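 note: labelled calmodulin applied in Tris saline Tween buffer holding calcium plus EGTA and DTT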
[5] = biological target: Calmodulin-1 (Homo sapiens) (UniProt P0DP23); assay: small molecules binding Ca-loaded calmodulin-1 – biochemical, small-molecule microarray, Cy5-labelled CALM1, plus calcium, artefact control for SMM control-protein annotation, profiling panel (AID 1112); conditions: Cy5-CALM1 binding fluorescence, higher = more signal;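 note: score merges spot fluorescence with signal to noise from triplicate slides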
[6] = probe aWnt5a binding to arrayed compounds – biochemical, biotinylated probe, 635/667 nm fluorescence, primary screen (AID 1113); conditions: small-molecule microarray, higher = more signal;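 note: score merges 667 nm fluorescence intensity with signal-to-noise per printed feature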
[7] = probe aShh binding to arrayed compounds – biochemical, biotinylated probe, 635/667 nm fluorescence, primary screen (AID 1114); conditions: small-molecule microarray, higher = more signal;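 note: probe is biotin-labelled aShh protein from a stem cell growth factor screen; measures binding of labelled protein to compounds printed on the slide; score merges feature fluorescence at 667 nm with signal-to-noise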
[8] = probe aNog binding to arrayed compounds – biochemical, biotinylated probe, 635/667 nm fluorescence, primary screen (AID 1115); conditions: small-molecule microarray, higher = more signal;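 note: probe is biotinylated aNog protein used at 0.15 µg/mL for 1 h at 4 C; z-score combines 667 nm fluorescence of each spot with its signal to noise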
[9] = biological target: Torsin-1A-interacting protein 1 (Homo sapiens) (UniProt Q5JTV8); assay: compound microarray binding of lysate hLAP1 – cell lysate, small-molecule microarray, COS7 lysate, 635/667 nm fluorescence, primary screen (AID 1116); conditions: 635 nm fluorescence, higher = more signal
Sequence of Torsin-1A-interacting protein 1 (Homo sapiens) (Q5JTV8 whole entry, looked up): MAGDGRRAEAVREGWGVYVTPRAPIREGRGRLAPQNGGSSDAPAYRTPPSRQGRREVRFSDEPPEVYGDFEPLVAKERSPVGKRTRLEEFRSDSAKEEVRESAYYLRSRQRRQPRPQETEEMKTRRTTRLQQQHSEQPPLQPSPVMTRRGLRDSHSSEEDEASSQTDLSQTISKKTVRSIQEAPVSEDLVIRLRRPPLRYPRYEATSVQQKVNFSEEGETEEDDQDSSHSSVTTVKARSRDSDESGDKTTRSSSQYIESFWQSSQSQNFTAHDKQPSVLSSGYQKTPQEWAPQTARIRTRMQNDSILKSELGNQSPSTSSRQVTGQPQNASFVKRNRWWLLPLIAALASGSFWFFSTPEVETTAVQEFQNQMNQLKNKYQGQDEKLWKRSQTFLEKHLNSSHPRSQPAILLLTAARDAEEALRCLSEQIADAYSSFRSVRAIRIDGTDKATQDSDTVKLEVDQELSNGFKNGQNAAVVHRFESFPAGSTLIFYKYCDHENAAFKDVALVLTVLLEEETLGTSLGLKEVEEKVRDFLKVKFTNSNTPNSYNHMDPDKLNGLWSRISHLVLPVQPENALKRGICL

[10] = biological target: Alpha-bungarotoxin (Bungarus multicinctus) (UniProt P60615); assay: compounds binding labelled alpha-BTX control protein – biochemical, small-molecule microarray, Alexa647 label, 635/667 nm fluorescence, artefact control for SMM control protein annotation, profiling panel (AID 1117); conditions: alpha-BTX-A647 binding fluorescence, higher = more signal
Sequence of Alpha-bungarotoxin (Bungarus multicinctus) (P60615 whole entry, looked up): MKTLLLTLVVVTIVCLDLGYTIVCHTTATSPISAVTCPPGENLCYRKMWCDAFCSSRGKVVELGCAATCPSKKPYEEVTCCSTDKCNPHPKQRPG

Albumin (Bos taurus) = Albumin (Bos taurus) (UniProt P02769); assay: compounds binding labelled BSA control protein – biochemical, small-molecule microarray, Alexa647 label, 635/667 nm fluorescence, artefact control for SMM control protein annotation, profiling panel (AID 1118); conditions: BSA-A647 binding, fluorescence 635 nm, higher = more signal;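 note: score merges 667 nm emission intensity and signal-to-noise per printed compound spot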
Sequence of Albumin (Bos taurus) (P02769 whole entry, looked up): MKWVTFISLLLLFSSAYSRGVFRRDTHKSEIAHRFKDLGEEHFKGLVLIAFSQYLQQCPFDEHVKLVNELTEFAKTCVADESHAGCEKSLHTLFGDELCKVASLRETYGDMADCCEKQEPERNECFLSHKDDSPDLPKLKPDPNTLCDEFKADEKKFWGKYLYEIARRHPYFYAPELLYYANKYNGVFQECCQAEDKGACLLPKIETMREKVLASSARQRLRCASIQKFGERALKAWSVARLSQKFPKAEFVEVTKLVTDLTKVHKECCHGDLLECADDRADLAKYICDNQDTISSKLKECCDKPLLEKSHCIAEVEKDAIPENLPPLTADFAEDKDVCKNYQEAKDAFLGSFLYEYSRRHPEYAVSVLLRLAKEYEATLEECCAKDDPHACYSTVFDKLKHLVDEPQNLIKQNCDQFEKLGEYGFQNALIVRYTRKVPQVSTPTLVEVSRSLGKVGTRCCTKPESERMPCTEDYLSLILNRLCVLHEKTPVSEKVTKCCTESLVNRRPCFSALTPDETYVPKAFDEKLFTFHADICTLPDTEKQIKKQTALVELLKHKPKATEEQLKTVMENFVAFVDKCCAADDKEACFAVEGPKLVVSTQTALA

[11] = probe aXIP binding to arrayed compounds – biochemical, NeuroSMM set, 635/667 nm fluorescence, primary screen (AID 1119); conditions: small-molecule microarray, higher = more signal, called active from +8 up or from −8 down;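 note: probe is the protein aXip251-270 applied at 1 µg/mL to compound-printed slides; binding of probe to printed compounds measured as 667 nm fluorescence plus signal to noise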
[12] = probe aNOTCH3 binding on compound microarray – biochemical, small-molecule microarray, 635/667 nm fluorescence, primary screen (AID 1120); conditions: higher = more signal;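 note: probe is a biotin-tagged antibody raised against NOTCH3 rather than NOTCH3 protein; score merges spot fluorescence near 667 nm with spot signal to noise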
[13] = probe aNOTCH2 binding on compound microarray – biochemical, small-molecule microarray, 635/667 nm fluorescence, primary screen (AID 1121); conditions: higher = more signal;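 note: score merges feature fluorescence read at 667 nm with its signal to noise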
[14] = biological target: Carbonic anhydrase 2 (Homo sapiens) (UniProt P00918); assay: compounds binding carbonic anhydrase 2 – biochemical, small-molecule microarray, Alexa647-labelled CAII, profiling panel (AID 1122); conditions: CAII-A647 binding fluorescence, higher = more signal
[15] = COS7 lysate on small-molecule microarray, probe aHis, 635 nm (AID 1123); conditions: COS7 cell lysate, fluorescence, higher = more signal;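 note: z-score combines 667nm fluorescence intensity with signal-to-noise per printed compound spot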
[16] = probe aLAP1 signal on lysate-treated microarray – cell lysate, small-molecule microarray, COS7 lysate, primary screen (AID 1124); conditions: probe aLAP1, fluorescence, higher = more signal;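 note: lysate comes from COS7 cells expressing LAP1 and is applied at 0.3 µg/mL; score merges spot fluorescence near 667 nm with signal-to-noise over triplicate slides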
Sam68 (KHDRBS1) = assay: compounds binding KHDRBS1 protein – biochemical, small-molecule microarray, 635 nm fluorescence, primary screen (AID 1125); conditions: higher = more signal;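 note: score merges 667 nm channel intensity with signal to noise over triplicate slides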
[17] = system: Chordin-like protein 2 (CHRDL2); assay: compounds binding chordin-like 2 – biochemical, small-molecule microarray, 635 nm fluorescence, primary screen (AID 1126); conditions: fluorescence 635 nm, higher = more signal;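 note: printed compound slides probed with Chrdl2 protein at 4 µg/mL for 1 h at 4 C; score merges 667 nm emission intensity with signal to noise over three replicate slides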
[18] = biological target: Concanavalin-A (Canavalia ensiformis) (UniProt P02866); assay: compounds binding concanavalin A lectin – biochemical, small-molecule microarray, Alexa647 label, 635 nm, artefact control for SMM control protein annotation, primary screen (AID 1127); conditions: ConA-A647 binding fluorescence, higher = more signal;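 note: z combines 667 nm emission intensity with signal-to-noise across three replicate slides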
Sequence of Concanavalin-A (Canavalia ensiformis) (P02866 whole entry, looked up): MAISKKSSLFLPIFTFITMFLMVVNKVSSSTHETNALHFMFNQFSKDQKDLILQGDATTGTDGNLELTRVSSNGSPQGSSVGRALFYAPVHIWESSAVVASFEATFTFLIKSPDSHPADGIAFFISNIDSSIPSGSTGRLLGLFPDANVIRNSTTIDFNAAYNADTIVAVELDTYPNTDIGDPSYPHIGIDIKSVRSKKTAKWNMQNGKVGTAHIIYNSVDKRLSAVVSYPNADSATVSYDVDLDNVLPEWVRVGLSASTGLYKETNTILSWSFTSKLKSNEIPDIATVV

Compound | composite z-score [1] | z-score [2] | composite z-score [3] | composite z-score [4] | composite z-score [5] | composite z-score [6] | composite z-score [7] | composite z-score [8] | composite z-score [9] | composite z-score [10] | composite z-score (Albumin (Bos taurus)) | composite Z-score [11] | composite z-score [12] | composite z-score [13] | composite z-score [14] | composite z-score [15] | composite z-score [16] | composite z-score (Sam68 (KHDRBS1)) | composite z-score [17] | composite z-score [18]
CCN1C(=O)[C@H]2[C@H]3[C@H](O)[C@H](O)CC(=NOCc4ccccc4)[C@@H]3CC[C@H]2C1=O | 0.515 | -0.0462 | 0.609 | 0.36 | -0.467 | -0.0819 | -0.349 | -0.551 | 0.138 | 0.29 | -0.0633 | 1.92 (inactive) | 0.302 | -0.186 | 0.0453 | 0.37 | 1.74 | 0.598 | 0.589 | 0.7
COc1ccc(O[C@H]2C=C[C@@H](c3ccccc3)O[C@@H]2COC(=O)CCC(C)=NO[C@H](C)c2cn([C@@H]3COC[C@H]3O)nn2)cc1 | 0.765 | -2.82 | 0.51 | -0.121 | -0.686 | -0.119 | 0.0062 | -0.185 | 0.68 | 1.19 | 0.454 | 0.362 (inactive) | -0.015 | -0.211 | -0.106 | -0.208 | 0.263 | 0.771 | 0.656 | 0.427
O=C1O[C@@H](c2ccccc2)[C@@H](c2ccccc2)N2[C@@H](c3ccc(OCCO)cc3)[C@]3(C(=O)Nc4ccc(C#CCCO)cc43)[C@@H](C(=O)N3CCCCCCC3)[C@H]12 | -0.516 | -0.777 | 1.07 | 2.62 | 1.06 | 0.935 | 2.18 | 2.81 | 4.07 | 2.78 | 0.259 | 7.58 (inactive) | 1.66 | 0.745 | 0.896 | 3.6 | 1.02 | 1.3 | 1.25 | 1.15
CCCNC(=O)OC[C@H]1O[C@H](CCON=C2[C@H]3CCn4c(=O)n(-c5ccccc5)c(=O)n4[C@H]3[C@H](O)[C@@H]3O[C@H]23)C=C[C@@H]1Oc1ccc(OC)cc1 | 0.252 | -4.4 | 0.292 | -1.01 | -0.661 | -0.0944 | 0.0062 | -0.124 | -0.0551 | 0.134 | 0.704 | 2.63 (inactive) | -0.0377 | -0.0444 | 0.167 | 0.73 | 0.587 | 0.522 | 0.318 | 0.216
CCOc1ccc(N2C(=O)/C(=C/C=C/c3ccccc3OC)S(=O)(=O)C2c2cccc([N+](=O)[O-])c2)cc1 (stereo not given) | -0.432 | -2.17 | 0.49 | 1.27 | 0.545 | 0.0017 | -0.2 | 0.0373 | 0.351 | 0.321 | 0.382 | -0.327 (inactive) | 0.0762 | -0.0793 | -0.138 | 0.13 | 0.32 | -0.319 | 0.198 | 0.133

Source: PubChem BioAssay
